MITF TRPM1 inh = MITF TRPM1 promoter inhibition in SK-MEL-5 cells; SK-MEL-5 TRPM1 promoter luciferase, 24 h; actives 0.83% (n = 330,000); inhibition, % at 12.5 µM;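 active = mean inhibition across replicates of 60% or more, whatever share of single replicates reaches that level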
Shn3 3UTR inh = Schnurri-3 reporter inhibition in Clone20 osteoblasts; inhibition, % at 12.5 µM; Clone20 osteoblast Shn3 3'UTR firefly luciferase, 24 h; AID 588674; actives 0.52% (n = 360,000);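 active = mean inhibition of at least 75% with every replicate also reaching 75%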
697 NFkB inh = inhibitors of the PMA/ionomycin-induced NF-kB reporter in 697 B cells | inhibition, % at 4 µM | actives 0.33% (n = 330,000) | 697 B-cell NF-kB luciferase reporter, 16 h | AID 435022; in the data active = inhibition above about 35%
LMP1 NFkB inh = Epstein-Barr LMP1 NF-kappaB reporter inhibition; LMP1-induced NF-kappaB luciferase reporter cells, luminescence; actives 0.69% (n = 350,000); inhibition, % at 12.5 µM; AID 504558; in the data active = inhibition above about 41%
Gli-Sufu block = blocks Gli-Sufu signaling in a luciferase reporter. Sufu-KO-LIGHT fibroblasts, Gli luciferase reporter luminescence. actives 0.74% (n = 340,000). inhibition, % at 5 µM;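 active = inhibition above about 55%, limit read from the data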
Jurkat NFkB inh = lowers PMA/ionomycin-induced NF-kB signal in Jurkat cells | PMA/ionomycin-induced NF-kB luciferase reporter, luminescence | inhibition, % at 4 µM | actives 0.53% (n = 330,000) | AID 435003; in the data active = inhibition above about 50%
Gli-Sufu confirm = Gli-SUFU antagonism confirmation, single concentration; shares compounds with Gli-Sufu block; Sufu-KO-LIGHT cells, Gli luciferase reporter, luminescence; inhibition, % at 5 µM; actives 40% (n = 2,500); AID 602428;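 active = mean inhibition at 5 µM reaching about 45%, limit read from the data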
Gli cytotox = counter-screen for Gli-SUFU antagonists: cytotoxicity; shares compounds with Gli-Sufu block; Sufu-KO-LIGHT cells cytotoxicity, ATP luminescence; cytotoxicity, % at 5 µM; actives 32% (n = 2,500); AID 651994;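 active = mean cytotoxicity at 5 µM above about 25%, limit read from the data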;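 note: cells exposed to compound overnight for roughly 16 to 18 hours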
Wnt3a cs = counter-screen for Gli-SUFU antagonists: Wnt3a reporter inhibition | shares compounds with Gli-Sufu block | Wnt-LIGHT cells, Wnt3a-driven luciferase reporter, luminescence | inhibition, % at 6.25 µM | actives 20% (n = 2,500) | AID 651995;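 active = mean inhibition above about 25%, limit read from the data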
Hits are given with their value; i = inactive; ? = inconclusive; nt = no result given. Shown are actives, neighbours in structure and some others; about 2.3% of the full set was active somewhere.

SMILES | MITF TRPM1 inh | Shn3 3UTR inh | 697 NFkB inh | LMP1 NFkB inh | Gli-Sufu block | Jurkat NFkB inh | Gli-Sufu confirm | Gli cytotox | Wnt3a cs
Cc1[nH]c(C)c(S(=O)(=O)NCc2ccccc2Cl)c1C(=O)N1CCCC1 | i | i | i | i | 58 | i | i | i | i
COc1ccc2nc(C)cc(SCC(=O)NNC(=O)COc3ccccc3)c2c1 | i | i | i | i | i | i | nt | nt | nt
CN1CCN(/N=C/c2nc(-c3ccccc3)n3ccccc23)CC1 | i | i | i | i | i | i | i | i | i
CC(=O)N1CCCc2cc(S(=O)(=O)N3CCCC(C(=O)NCc4ccccc4)C3)ccc21 (stereo not drawn) | i | i | i | i | i | i | i | i | i
CN1/C(=C/C(=O)COC(=O)CN2C(=O)C3CC=CCC3C2=O)C(C)(C)c2ccccc21 (stereo not drawn) | i | i | nt | i | i | nt | nt | nt | nt
O=C(C[C@H]1C/C=C\C[C@H](NC(=O)OCC2c3ccccc3-c3ccccc32)C(=O)O[C@@H](c2ccccc2)CNC1=O)NCCO | i | i | i | i | i | i | nt | nt | nt
C/C(=N\Nc1cc(N2CCOCC2)nc(C)n1)c1ccc(F)cc1 | i | i | i | i | i | i | nt | nt | nt
Cc1ccc(S(=O)(=O)N(Cc2ccccc2)c2ccccc2C(=O)NCc2ccco2)cc1 | i | i | i | i | 96 | i | i | i | i
CCNC(=O)NC(=O)COC(=O)CCCSc1nc2ccccc2[nH]1 | i | i | i | i | i | i | nt | nt | nt
C[C@@H]1COC(=O)[C@H](NC(=O)OCC2c3ccccc3-c3ccccc32)C/C=C\C[C@@H](CC(=O)N(CCO)Cc2ccccc2)C(=O)N1 | i | i | i | i | 55.4 | i | 48.2 | 29.5 | i
CCOc1ccc(N(Cc2ccc(OC)c(OC)c2)C(=O)c2ccco2)cc1 | nt | i | i | i | i | i | nt | nt | nt
CC1(C)COCN1C(=O)c1ccc(C#N)cc1 | i | i | i | i | i | i | i | i | i
O=C1NCCN1Cc1ccc(Cl)cc1 | i | i | i | i | i | i | i | i | i
CCC1CCCCN1C(=O)/C=C/c1ccc2c(c1)OCO2 (stereo not drawn) | i | i | i | i | i | i | nt | nt | nt
COc1ccc(-c2nc(-c3ccccn3)ncc2S(C)(=O)=O)cc1 | i | i | i | i | i | i | nt | nt | nt
O=C(CC(c1ccccc1)c1cc(Br)ccc1O)NCCCN1CCOCC1 (stereo not drawn) | i | i | i | i | i | i | i | i | i
O=C(Nc1ccc(OC(F)F)c(Cl)c1)c1cccc(OC(F)F)c1 | i | i | i | i | i | i | nt | nt | nt
CCOc1cc(C2NN=C(c3ccc(C)cc3)S2)ccc1O (stereo not drawn) | i | i | nt | i | i | nt | nt | nt | nt
Cc1cccc(N/C=C/c2onc(C)c2[N+](=O)[O-])c1 | i | i | i | i | i | i | i | i | i
Cn1c(C(=O)NC2CCCC2)cc2c(=O)n(C)c3ccccc3c21 | nt | i | nt | i | 99 | nt | i | i | i
CC(C)CCNC(=O)C1CCCN(S(=O)(=O)c2ccc3c(c2)CC(C)N3C(=O)C2CC2)C1 (stereo not drawn) | i | i | i | i | 56.6 | i | i | i | i
CN(C)C1=NC[C@H](Cc2ccccc2)N1CCCC1CCCC1 | i | 86 | i | i | 56 | i | i | 31 | i
COc1ccc(N2CC(O)=C(c3nc(-c4ccc(Br)cc4)cs3)C2=N)cc1 | nt | i | i | i | i | i | nt | nt | nt
Cc1ccc(C(=O)C(C)OC(=O)c2ccc(Cl)nc2)cc1 (stereo not drawn) | i | i | i | i | i | i | nt | nt | nt
CCn1c(/C=C/N(C)c2ccccc2)[n+](CC)c2ccc(Cl)cc21 | 65 | i | i | i | 85 | i | 89 | 36 | 42
SMILES | MITF TRPM1 inh | Shn3 3UTR inh | 697 NFkB inh | LMP1 NFkB inh | Gli-Sufu block | Jurkat NFkB inh | Gli-Sufu confirm | Gli cytotox | Wnt3a cs
CC(C)NC(=O)c1ccc2c(c1)nnn2C | i | i | i | i | i | i | nt | nt | nt
CCOc1ccc(/C=C2\CCC(C3CCCC3)C2=O)cc1 (stereo not drawn) | i | i | i | i | i | i | nt | nt | nt
CC[N+]1=C(C)C(C)(C)c2cc(C)ccc21 | i | 89 | i | i | 57 | i | 45 | i | i
CC1(C)CC(=O)C/C(=N/NC(=O)CCCOc2ccc(Cl)cc2Cl)C1 | i | i | i | i | 99 | i | i | i | i
Cc1[nH]c2ccccc2c1[C@H]1[C@@H](CC#N)C1(C)C | i | i | i | i | i | i | i | i | i
CC(C)CC(OC(=O)c1ccc(Cl)nc1)C(=O)NC1CCCC1 (stereo not drawn) | nt | i | i | i | 56 | i | i | i | 50
CCc1c(C)nc2cc(-c3ccc(OC)c(OC)c3)nn2c1NCC1CC1 | i | 93 | i | 80 | 74 | i | 74 | 27 | 35
COC(=O)c1c(NC(=O)COc2ncnc3ccccc23)sc(C)c1C | i | i | i | i | i | i | nt | nt | nt
CCOC(=O)c1c[nH]c(=S)n(-c2ccccc2)c1=O | i | i | i | i | i | i | nt | nt | nt
O=C(c1ccc2nc[nH]c2c1)N1CCN(c2ncc(C(F)(F)F)cc2Cl)CC1 | i | i | i | i | i | i | nt | nt | nt
CCN(CC)S(=O)(=O)c1ccc(S(=O)(=O)N2CCCC(C(=O)NC3CC3)C2)cc1 (stereo not drawn) | i | ? | i | i | 60 | i | 46 | i | i
CCOc1cc(C(=O)OCc2cccc(OC)c2OC)ccc1OCC(=O)N1CCOCC1 | i | i | i | i | 71.0 | i | i | i | i
Cc1ccc(S(=O)(=O)Nc2ccc(-n3c(C)nc4ccccc4c3=O)cc2)cc1 | i | i | i | i | 82 | i | i | i | i
O=C(NCc1ccc(Cl)cc1Cl)C1CCN(S(=O)(=O)c2ccc3c(c2)OCCCO3)CC1 | i | i | i | i | 63 | i | i | i | i
CC(OC(=O)CCC(=O)c1ccc(Cl)s1)C(=O)NC1(C#N)CCCCC1 (stereo not drawn) | i | i | i | i | 94 | i | i | i | i

Screening data from PubChem BioAssay.
